Laboratory results taken from PubChem BioAssay.
Calls of active or inactive are those of the source. Unless noted, the rule behind the calls is not given here.

Legend:
[1] = test system: Wnt5a (protein binding on small-molecule microarray); assay: small molecules binding Wnt5a protein – biophysical, small-molecule microarray, 635/667 nm fluorescence, primary screen (AID 1142); conditions: 635 nm fluorescence, higher = more signal;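 note: fluorescence read at 667 nm with signal to noise per printed feature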
[2] = ATP-based viability of Huh7 replicon cells – cell-based, CellTiter-Glo luminescence, basal, 48 h, cytotoxicity control for HCV replication inhibitor project, primary screen (AID 1143); conditions: higher = more signal, called active from +8 up or from −8 down;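 note: Huh7 hepatoma cells carrying a hepatitis C replication reporter with no stimulus; test concentration not given here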
[3] = Pseudomonas biofilm growth suppression – PAO1 strain, BacTiter-Glo luminescence, LB-PBS, primary screen (AID 1144); conditions: P. aeruginosa PAO1 biofilm, 12 h, higher = more signal
[4] = basal CRE-LacZ reporter activity in PC12 – cell-based, unstimulated, primary screen (AID 1145); conditions: no forskolin, luminescence, 4.5 h, higher = more signal, called active from +8 up or from −8 down
[5] = forskolin-driven CRE-LacZ activity in PC12 – cell-based, CRE-LacZ reporter, forskolin-stimulated, primary screen (AID 1146); conditions: luminescence, 4.5 h, higher = more signal, called active from +8 up or from −8 down;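 note: PC12 cells with 6xCRE LacZ reporter stimulated by forskolin 10 µM; beta-galactosidase reporter signal reflecting CREB driven transcription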
[6] = molecular target: Streptavidin (Streptomyces avidinii) (UniProt P22629); assay: compounds binding control protein streptavidin – biophysical, small-molecule microarray, 635/667 nm fluorescence, artefact control for SMM compound annotation, primary screen (AID 1147); conditions: higher = more signal;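 note: signal reflects streptavidin binding to arrayed compounds as a control protein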
[7] = probe aInhba binding on compound microarray – biochemical, small-molecule microarray, 635/667 nm fluorescence, primary screen (AID 1148); conditions: higher = more signal;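 note: score merges 667nm spot fluorescence with signal-to-noise for antibody binding to printed compounds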
Torsin-1A (Homo sapiens) [8] = molecular target: Torsin-1A (Homo sapiens) (UniProt O14656); assay: TOR1A wild-type binding on microarray – cell lysate, small-molecule microarray, lysate, 635/667 nm, primary screen (AID 1149); conditions: COS7 hTOR1A-WT lysate, 635 nm fluorescence, higher = more signal
Torsin-1A (Homo sapiens) [9] = molecular target: Torsin-1A (Homo sapiens) (UniProt O14656); assay: torsin A mutant lysate binding on microarrays – cell lysate, small-molecule microarray, COS7 lysate, 635/667 nm fluorescence, primary screen (AID 1150); conditions: COS7 hTOR1A mutant lysate, 635 nm fluorescence, higher = more signal;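 note: score pools 667 nm emission and signal to noise measuring lysate protein binding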
[10] = test system: Sonic hedgehog protein (Shh); assay: Sonic hedgehog microarray binding compounds – biochemical, small-molecule microarray, 635/667 nm fluorescence, primary screen (AID 1151); conditions: 635 nm fluorescence, higher = more signal;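 note: Shh protein binding to compounds spotted on small-molecule microarray slides; score combines spot fluorescence intensity with signal-to-noise across triplicate slides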
[11] = optical density shifts of acrAB sulA E. coli – strain DRC41, OD650, 48 h, E. coli filamentation inducer project, primary screen (AID 1152); conditions: higher = more signal, called active from +8 up or from −8 down;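 note: E. coli MC1000 strain DRC41 lacking acrAB efflux pump and sulA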
[12] = probe aLefty1 binding on compound microarray – biochemical, small-molecule microarray, 635/667 nm fluorescence, primary screen (AID 1153); conditions: higher = more signal;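 note: score merges spot fluorescence with signal-to-noise ratio from the scanned slide images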
[13] = plasmodial surface anion channel blockers, osmotic lysis – cell-based, P. falciparum Indochina, OD700, 1 h, primary screen (AID 1154); conditions: P. falciparum Indochina infected RBC osmotic lysis, higher = more signal, called active from +8 up or from −8 down
[14] = plasmodial surface anion channel blockers, osmotic lysis – cell-based, P. falciparum Indochina, OD700, 2 h, primary screen (AID 1155);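 note: lysis reports solute entry through the parasite surface anion channel PSAC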; conditions: P. falciparum Indochina infected erythrocytes, higher = more signal, called active from +8 up or from −8 down
[15] = changes in parasitized red cell lysis, either direction – P. falciparum Indochina, OD700, 3 h, PSAC antagonist project, primary screen (AID 1156); conditions: P. falciparum-infected erythrocytes, osmotic lysis, higher = more signal, called active from +8 up or from −8 down
[16] = plasmodial surface anion channel blockers, osmotic lysis – cell-based, P. falciparum Indochina, OD700, 18 h, primary screen (AID 1157); conditions: P. falciparum Indochina infected erythrocytes, osmotic lysis OD700, 18 h; higher = more signal, called active from +8 up or from −8 down
[17] = S6 kinase pathway phospho-S6 level changes – cell-based, A549, cytoblot, luminescence, serum-stimulated, primary screen (AID 1158); conditions: 5 h, higher = more signal;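 note: serum-stimulated A549 lung adenocarcinoma cells; signal is phosphorylated S6 detected by cytoblot immunostaining with HRP secondary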
[18] = molecular target: NADPH oxidase 2 (Homo sapiens) (UniProt P04839); assay: compounds shifting NOX2 Amplex Red fluorescence – cell-based, HEK293-NOX2, PMA-stimulated, NOX inhibitor project, primary screen (AID 1159); conditions: 45 min, higher = more signal, called active from +8 up or from −8 down; note: test concentration not given here
[19] = molecular target: NADPH oxidase 4 (Homo sapiens) (UniProt Q9NPH5); assay: compounds shifting NOX4 Amplex Red fluorescence – cell-based, HEK293-NOX4, tetracycline-induced, NOX inhibitor project, primary screen (AID 1160); conditions: HEK293-NOX4, Amplex Red H2O2 fluorescence, 45 min; higher = more signal, called active from +8 up or from −8 down
[20] = molecular target: NADPH oxidase 5 (Homo sapiens) (UniProt Q96PH1); assay: compounds shifting NOX5 Amplex Red fluorescence – cell-based, HEK293-NOX5, NOX inhibitor project, primary screen (AID 1161); conditions: HEK293-NOX5, ionomycin, 45 min, higher = more signal
NADPH oxidase 5 (Homo sapiens), sequence (Q96PH1 whole entry, looked up): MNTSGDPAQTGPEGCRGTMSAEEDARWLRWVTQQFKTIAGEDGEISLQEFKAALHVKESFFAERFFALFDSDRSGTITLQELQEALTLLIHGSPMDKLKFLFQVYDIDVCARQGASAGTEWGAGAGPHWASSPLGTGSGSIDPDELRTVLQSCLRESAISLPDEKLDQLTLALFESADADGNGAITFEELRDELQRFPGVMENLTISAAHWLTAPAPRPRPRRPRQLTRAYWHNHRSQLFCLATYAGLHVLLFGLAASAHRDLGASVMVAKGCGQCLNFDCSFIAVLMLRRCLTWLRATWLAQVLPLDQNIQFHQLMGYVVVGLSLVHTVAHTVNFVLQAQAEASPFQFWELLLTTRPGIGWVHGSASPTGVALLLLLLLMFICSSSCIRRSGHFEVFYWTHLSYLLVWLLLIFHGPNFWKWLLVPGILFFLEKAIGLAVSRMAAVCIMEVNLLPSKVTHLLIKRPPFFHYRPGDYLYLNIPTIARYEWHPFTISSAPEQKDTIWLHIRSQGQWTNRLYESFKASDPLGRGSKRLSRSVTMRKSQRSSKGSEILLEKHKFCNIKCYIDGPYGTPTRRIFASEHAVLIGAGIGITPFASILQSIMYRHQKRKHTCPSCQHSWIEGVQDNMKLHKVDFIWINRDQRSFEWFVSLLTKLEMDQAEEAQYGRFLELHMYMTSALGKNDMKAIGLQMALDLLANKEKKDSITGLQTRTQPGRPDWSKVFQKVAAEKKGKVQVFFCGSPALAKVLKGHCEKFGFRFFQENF

NADPH oxidase 4 (Homo sapiens), sequence (Q9NPH5 whole entry, looked up): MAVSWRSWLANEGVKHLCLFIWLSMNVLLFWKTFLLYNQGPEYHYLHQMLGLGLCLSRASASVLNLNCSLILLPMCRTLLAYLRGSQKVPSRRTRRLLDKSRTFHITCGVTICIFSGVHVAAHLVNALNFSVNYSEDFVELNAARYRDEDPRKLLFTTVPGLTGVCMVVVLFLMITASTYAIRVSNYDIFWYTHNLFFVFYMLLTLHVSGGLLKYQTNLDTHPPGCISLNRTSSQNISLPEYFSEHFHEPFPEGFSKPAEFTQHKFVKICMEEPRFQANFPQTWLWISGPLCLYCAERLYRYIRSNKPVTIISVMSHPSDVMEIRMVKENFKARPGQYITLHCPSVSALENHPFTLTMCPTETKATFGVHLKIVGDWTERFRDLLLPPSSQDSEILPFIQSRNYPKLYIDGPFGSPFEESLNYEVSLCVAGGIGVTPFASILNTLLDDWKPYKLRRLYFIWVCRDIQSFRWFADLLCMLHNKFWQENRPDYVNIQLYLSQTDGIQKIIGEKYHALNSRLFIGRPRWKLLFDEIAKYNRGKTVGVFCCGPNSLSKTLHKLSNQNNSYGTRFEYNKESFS
NADPH oxidase 2 (Homo sapiens), sequence (P04839 whole entry, looked up): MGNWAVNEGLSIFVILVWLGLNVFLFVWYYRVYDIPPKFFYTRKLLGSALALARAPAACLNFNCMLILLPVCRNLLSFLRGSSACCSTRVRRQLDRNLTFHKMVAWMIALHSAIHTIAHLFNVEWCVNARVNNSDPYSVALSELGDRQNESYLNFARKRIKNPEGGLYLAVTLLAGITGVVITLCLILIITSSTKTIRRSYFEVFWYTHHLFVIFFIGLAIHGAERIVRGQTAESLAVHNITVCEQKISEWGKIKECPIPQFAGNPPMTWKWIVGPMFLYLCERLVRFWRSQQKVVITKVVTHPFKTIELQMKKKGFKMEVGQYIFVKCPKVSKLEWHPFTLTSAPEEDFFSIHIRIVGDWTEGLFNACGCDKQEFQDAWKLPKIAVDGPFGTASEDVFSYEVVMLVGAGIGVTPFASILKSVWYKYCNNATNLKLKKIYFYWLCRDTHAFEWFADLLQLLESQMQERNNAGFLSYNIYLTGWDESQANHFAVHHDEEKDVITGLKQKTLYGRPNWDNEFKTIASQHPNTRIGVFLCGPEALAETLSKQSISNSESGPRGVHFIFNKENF
Streptavidin (Streptomyces avidinii), sequence (P22629 whole entry, looked up): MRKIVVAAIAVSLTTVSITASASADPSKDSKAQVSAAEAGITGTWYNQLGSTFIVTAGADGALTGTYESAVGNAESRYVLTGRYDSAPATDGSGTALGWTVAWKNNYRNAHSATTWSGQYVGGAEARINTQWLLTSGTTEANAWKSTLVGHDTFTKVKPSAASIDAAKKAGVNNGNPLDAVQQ
Torsin-1A (Homo sapiens), sequence (O14656 whole entry, looked up): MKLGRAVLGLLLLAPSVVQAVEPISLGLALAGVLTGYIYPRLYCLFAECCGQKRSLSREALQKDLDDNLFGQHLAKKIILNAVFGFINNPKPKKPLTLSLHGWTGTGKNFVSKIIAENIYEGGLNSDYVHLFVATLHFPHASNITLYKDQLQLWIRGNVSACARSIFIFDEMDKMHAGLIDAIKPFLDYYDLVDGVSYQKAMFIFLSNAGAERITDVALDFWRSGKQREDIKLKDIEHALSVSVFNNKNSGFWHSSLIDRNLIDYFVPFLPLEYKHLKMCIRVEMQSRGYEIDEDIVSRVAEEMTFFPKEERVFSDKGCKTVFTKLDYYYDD

Row | Structure (SMILES) | composite z-score [1] | z-score [2] | z-score [3] | z-score [4] | z-score [5] | composite z-score [6] | composite z-score [7] | composite z-score (Torsin-1A (Homo sapiens) [8]) | composite z-score (Torsin-1A (Homo sapiens) [9]) | composite z-score [10] | z-score [11] | composite z-score [12] | z-score [13] | z-score [14] | z-score [15] | z-score [16] | z-score [17] | z-score [18] | z-score [19] | z-score [20]
1 | C=C(CCCC)C(=O)CC[C@@H](OC(C)=O)c1ccc(CO)o1 | 0.52 | -1.56 (inactive) | -0.905 (inactive) | -0.35 (inactive) | 0.516 (inactive) | -0.918 | -0.154 | -0.0372 | 0.232 | 1.95 | 0.0002 (inactive) | -0.0278 | 0.113 (inactive) | 0.0176 (inactive) | -1.18 (inactive) | 0.184 (inactive) | -0.0622 | -1.23 (inactive) | -0.538 (inactive) | -2.37
2 | COc1cc2c(cc1O)C(c1cccs1)N(Cc1cccc(OC(F)(F)F)c1)CC2 (stereo not given) | -0.189 | -4.65 (inactive) | 0.284 (inactive) | -0.644 (inactive) | -0.73 (inactive) | 0.403 | -0.0762 | 0.288 | 0.0814 | 0.251 | 0.36 (inactive) | -0.0999 | 8.07 (active) | 0.192 (inactive) | 0.112 (inactive) | -0.751 (inactive) | 1.09 | -4.69 (inactive) | -2.74 (inactive) | -4.1
3 | COC(=O)[C@@]1(Cc2ccc(OC)cc2)[C@H]2c3cc(C(=O)N4CCCC4)n(CCCNc4ncc(C(F)(F)F)cc4Cl)c3C[C@H]2CN1C(=O)c1ccccc1 | 1.53 | -3.28 (inactive) | 0.0557 (inactive) | 0.769 (inactive) | 0.627 (inactive) | 1.25 | 0.826 | 0.0188 | 0.27 | -0.418 | -1.46 (inactive) | 0.982 | 10.1 (active) | 1.37 (inactive) | 2.15 (inactive) | 1.13 (inactive) | -0.0195 | 0.128 (inactive) | 0.577 (inactive) | 1.65
4 | COCC(=C=CC[C@H](O)c1cccc(OCCO)c1)CCO | 0.461 | 0.15 (inactive) | -0.833 (inactive) | 0.0281 (inactive) | 0.324 (inactive) | -0.33 | -0.12 | -0.744 | -0.434 | 1.81 | 0.223 (inactive) | -0.0508 | 2.69 (inactive) | -0.115 (inactive) | 0.104 (inactive) | 0.0864 (inactive) | 0.0095 | -1.67 (inactive) | -0.625 (inactive) | -0.539
5 | C=C(/C(=C/C[C@H](OC(C)=O)c1ccc(OCCO)cc1)c1cc(C(=O)OC)ccc1OC)C(C)C | 0.269 | -2.4 (inactive) | -0.357 (inactive) | 20.7 (active) | -0.509 (inactive) | 1.17 | 0.0589 | 0.287 | 1.98 | 1.41 | 0.759 (inactive) | 0.0844 | 19.2 (active) | 4.38 (inactive) | 3.26 (inactive) | 1.36 (inactive) | 0.31 | 0.864 (inactive) | 0.217 (inactive) | -1.42
6 | O=C(NCCN1CCOCC1)[C@@H]1c2ccccc2C(=O)N(Cc2cc(C(F)(F)F)cc(C(F)(F)F)c2)[C@H]1c1ccc(CO)cc1 | 0.556 | -0.0199 (inactive) | 0.623 (inactive) | 0.468 (inactive) | -0.713 (inactive) | -0.601 | 0.0154 | -0.027 | 0.133 | -0.211 | -0.0112 (inactive) | 0.0479 | 2.81 (inactive) | 1.44 (inactive) | 0.591 (inactive) | 0.526 (inactive) | -0.474 | -0.0635 (inactive) | 0.271 (inactive) | 2.36
7 | CS(=O)(=O)CCOC(=O)C1=CC(CCCO)=CC(C2CC2)N(Cc2cc3c(cc2Br)OCO3)C=C1C(=O)OCCS(C)(=O)=O (stereo not given) | 0.0339 | -0.737 (inactive) | -0.453 (inactive) | -0.0424 (inactive) | 0.926 (inactive) | 0.635 | -0.0695 | 0.913 | 1.03 | 0.358 | 0.307 (inactive) | 0.131 | 3.83 (inactive) | 1.02 (inactive) | 0.106 (inactive) | 0.504 (inactive) | 0.404 | -1.56 (inactive) | -0.0814 (inactive) | -1.11
8 | N#Cc1ccc(C(O)C2C=CC3C(=O)N(c4ccccc4)C(=O)C3N2Nc2ccccc2F)cc1 (stereo not given) | 0.286 | -2.92 (inactive) | -0.826 (inactive) | -0.107 (inactive) | -0.852 (inactive) | 0.0289 | -0.0986 | -0.291 | -0.301 | -0.234 | 0.55 (inactive) | 0.149 | 3.98 (inactive) | -0.245 (inactive) | -0.246 (inactive) | -0.616 (inactive) | 0.179 | -1.82 (inactive) | -3.54 (inactive) | -2.02
9 | CN1CCC(CCCO)=CC1c1cccs1 (stereo not given) | -0.142 | 0.504 (inactive) | 0.519 (inactive) | -0.145 (inactive) | 1.84 (inactive) | -0.131 | -0.128 | -0.214 | -0.122 | 0.834 | -0.193 (inactive) | -0.103 | 1.77 (inactive) | 0.144 (inactive) | -0.311 (inactive) | 0.0874 (inactive) | 0.362 | 0.151 (inactive) | 0.249 (inactive) | -0.115
